In PubChem BioAssay AID1645856 (Buhrlage Lab, Dana-Farber Cancer Institute and Novartis …, 2021):
About 510 (1.1%) of roughly 47,000 compounds were called active. This is one part of a sample in which actives are shown more often than they occur. Cut-off read from the data, not from the text of the source: active = inhibition above about 30%; inactive = the rest.

target: Ubiquitin carboxyl-terminal hydrolase 10 (Homo sapiens) (UniProt Q14694); assay: blocks human USP10 ubiquitin-rhodamine cleavage (AID 1645856); settings: purified USP10, Ub-rhodamine fluorescence, 60 min; at 20 µM; active compounds read high
Sequence (Q14694 whole entry, looked up): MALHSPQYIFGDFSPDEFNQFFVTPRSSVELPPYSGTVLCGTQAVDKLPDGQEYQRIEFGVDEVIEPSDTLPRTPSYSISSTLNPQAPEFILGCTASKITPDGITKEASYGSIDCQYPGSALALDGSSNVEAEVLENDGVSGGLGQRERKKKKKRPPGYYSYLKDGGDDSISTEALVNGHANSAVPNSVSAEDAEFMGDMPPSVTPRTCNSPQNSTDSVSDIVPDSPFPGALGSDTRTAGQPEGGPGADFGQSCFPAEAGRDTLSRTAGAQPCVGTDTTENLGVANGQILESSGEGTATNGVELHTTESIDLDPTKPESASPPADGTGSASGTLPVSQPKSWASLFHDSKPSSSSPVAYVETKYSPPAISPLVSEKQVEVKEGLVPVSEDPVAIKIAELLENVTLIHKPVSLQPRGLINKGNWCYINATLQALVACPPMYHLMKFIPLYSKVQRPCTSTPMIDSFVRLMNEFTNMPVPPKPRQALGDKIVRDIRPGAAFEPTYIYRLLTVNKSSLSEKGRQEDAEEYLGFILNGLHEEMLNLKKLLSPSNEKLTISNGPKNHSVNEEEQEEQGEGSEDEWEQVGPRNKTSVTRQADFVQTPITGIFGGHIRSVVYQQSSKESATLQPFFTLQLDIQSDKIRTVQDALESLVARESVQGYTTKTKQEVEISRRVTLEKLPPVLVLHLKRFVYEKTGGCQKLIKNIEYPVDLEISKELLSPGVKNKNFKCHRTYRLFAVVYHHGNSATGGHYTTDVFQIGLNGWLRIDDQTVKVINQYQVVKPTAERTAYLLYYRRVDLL

Compound	inhibition
O=C(NC1CCCC1)c1cc(-c2cccnc2)n(-c2ccc(F)cc2)n1	1.77% (inactive)
COc1cccc(NC(=O)COC(=O)c2ccc(OC)c(S(=O)(=O)Nc3cc(Cl)c(OC)cc3OC)c2)c1	0.441% (inactive)
CCOC(=O)C1CCN(C(=O)c2cnc(Nc3ccc(C)c(Cl)c3)c3ccccc23)CC1	6.16% (inactive)
CCCc1nc(-c2c(C)cc(C)nc2NC(=O)C2CCCCC2)no1	-4.35% (inactive)
CC(C)Cc1cc(-c2nn3c(-c4ccccc4Cl)nnc3s2)n[nH]1	13.8% (inactive)
O=C(NCc1cccnc1N1CCCCC1)c1nc2n(n1)-c1ccccc1S(=O)(=O)N2	17.3% (inactive)
O=C(CN(Cc1ccccc1Cl)S(=O)(=O)c1ccccc1F)NC(c1ccccc1)c1ccccc1	6.49% (inactive)
COc1ccc(NS(=O)(=O)c2cc(NC(=O)/C=C/c3cccc(OC)c3)ccc2OC)cc1	0.326% (inactive)
COc1ccc(-c2noc(-c3ccc(N(C)Cc4ccco4)nn3)n2)cc1	0.989% (inactive)
O=C(NCc1ccc2c(c1)OCO2)c1cn(-c2cccc(Cl)c2)nn1	28.3% (inactive)
O=C(CSc1n[nH]c(-c2ccccc2Cl)n1)NCC1CCCO1 (stereo unspecified)	-1.9% (inactive)
O=C(Cn1cccc(-c2nc(-c3ccccc3)no2)c1=O)Nc1ccccc1F	-5.7% (inactive)
Cc1c(S(=O)(=O)Nc2ccc(F)cc2)cc(C(=O)N2CCCCC2)n1C	1.47% (inactive)
CCc1nc2cc(N3CCC(C(=O)N4CCN(CC)CC4)CC3)cnc2nc1CC	-3.73% (inactive)
COc1ccc(-c2cc(C(=O)Nc3ncc(C)s3)c3ccccc3n2)cc1OC	-3.26% (inactive)
O=S(=O)(c1cccc2nonc12)N1CCC(n2cccc2)CC1	-1.8% (inactive)
COc1ccc(NS(=O)(=O)c2cc(NC(=O)COc3ccccc3F)ccc2OC)cc1	3.65% (inactive)
CC(=O)Nc1sc2c(c1C(c1cccc(F)c1)N1CCN(CCO)CC1)CCCC2 (stereo unspecified)	-5.42% (inactive)
CCN1C(=O)[C@H]2CN(C(C)=O)C[C@H]2C12CCN(C(=O)NCCc1ccc(OC)cc1)CC2	0.803% (inactive)
CCOc1ccccc1NC(=O)Cc1cccs1	1.12% (inactive)
COc1cccc(CNC(=O)c2nnn(CC(=O)Nc3cc(C)ccc3C)c2N)c1	29.8% (inactive)
Cc1ccc(N2CC(c3nnc(NC(=O)CCCc4ccccc4)s3)CC2=O)cc1 (stereo unspecified)	8.86% (inactive)
Cc1cc(C(=O)N2CCCCC2c2nncn2CC2CC2)nn1C (stereo unspecified)	1.03% (inactive)
Cc1ccc(NC(=O)CCC(=O)N(c2ccccc2)c2ccccc2)cc1Cl	11.4% (inactive)
COc1cc(Cl)c(NC(=O)c2cc(-c3ccccn3)n[nH]2)c(OC)c1	38% (active)
CCOC(=O)N1CCN(Cc2nc3ccc([N+](=O)[O-])cc3c(=O)n2-c2cccc(OC)c2)CC1	-1.3% (inactive)

Compound	inhibition
COc1ccc(Nc2cc(C(=O)N3CCC4(CC3)OCCO4)c3ccccc3n2)cc1	-0.645% (inactive)
CN(c1ccc(F)cc1)c1ccc2ccc(C(=O)N3CCCC(O)C3)cn12 (stereo unspecified)	-11.2% (inactive)
CS(=O)(=O)N1Cc2ccccc2OC2(CCCNC2)C1 (stereo unspecified)	-0.607% (inactive)
CCN(CC)C(=O)CC[C@H]1CNC(=O)[C@@H]2[C@@H](CCN2CC2CC2)N1C	-0.533% (inactive)
CN(C)c1nc(C2CCN(C(=O)c3ccccc3)CC2)cn2nccc12	-1.26% (inactive)
CCc1cccc(C)c1NC(=O)Cn1nc2ccc(C(=O)NCc3ccccc3)cn2c1=O	36% (active)
O=S1(=O)C=C(CSCCO)c2cc(Cl)ccc21	-1.29% (inactive)
Cc1ccc(C2N=C(N3CCCCC3)Nc3nc(C)cc(=O)n32)cc1 (stereo unspecified)	-10.2% (inactive)
O=C(COC(=O)c1ccc(F)cc1)NC1CCCc2ccccc21 (stereo unspecified)	-2.88% (inactive)
CC(NC(=O)c1nc2n(n1)-c1ccccc1S(=O)(=O)N2)c1cc2ccccc2o1 (stereo unspecified)	36.5% (active)
Cc1c(C2CCN(C(=O)NCc3ccccc3)CC2)noc1N	-2.52% (inactive)
COc1ccc(OC)c(NC(=O)CN2CCc3ccccc32)c1	0.258% (inactive)
C=C1CCC2[C@](C)(CCC[C@]2(C)C(=O)OC)[C@H]1CCc1ccoc1/C=C/C(=O)O (stereo partly specified)	46.4% (active)
CCC(C(=O)NC1CCCC1)N(C(=O)Cn1nnc(-c2ccc(C)cc2)n1)c1cccc(O)c1 (stereo unspecified)	1.22% (inactive)
Cc1cc(=O)n(CC(=O)Nc2ccc3c(c2)OCO3)c2c1c(-c1ccccc1)nn2-c1ccccc1	25% (inactive)
CC(C)C(NS(=O)(=O)c1ccc(Cl)cc1)C(=O)OCC(=O)C12CC3CC(CC(C3)C1)C2 (stereo unspecified)	3.82% (inactive)
COc1ccccc1C(=O)Nc1cccc(Oc2ccccc2)c1	11.9% (inactive)
O=S(=O)(c1cc(-c2nnc(C3CC3)o2)co1)N1CCCCC1	-3.39% (inactive)
O=C(c1ccccc1Cl)N(c1ccccn1)c1ccccn1	-2.33% (inactive)
C=C1CCC2[C@](C)(CCC[C@]2(C)C(=O)OC)[C@H]1CCc1ccoc1CNCC(=O)O (stereo partly specified)	3.42% (inactive)
O=C(CNC1CCCc2ccccc21)Nc1cc(S(=O)(=O)N2CCCCC2)ccc1Cl (stereo unspecified)	1.62% (inactive)
Cn1c2c(c(=O)n(C)c1=O)[C@@H]1c3c(ccc4ccccc34)OC[C@@H]1CO2	-4.17% (inactive)
Cc1noc(C)c1C1CCCN1C(=O)c1c(F)cccc1F (stereo unspecified)	2.21% (inactive)
CC(C)CC1NC(=O)C2(CCN(C(=O)Nc3ccc(Cl)c(Cl)c3)CC2)NC1=O (stereo unspecified)	1.3% (inactive)
COc1ccccc1C1CC(c2c(O)n(C)c(=O)n(C)c2=O)=Nc2ccccc2S1 (stereo unspecified)	2.61% (inactive)
